In PubChem BioAssay (NCATS) one finds Potency and outcome data, which are given here for 37 compounds.

Experiment [1] is described as follows: Primary qHTS for Huh7 cytotoxicity: counterscreen for inhibitors of MERS-S pseudotyped particle cell entry (AID 1479147). Conditions: cell viability read-out; series mostly up to 57.1 µM.
A short description of experiment [2]: Primary qHTS for inhibitors of MERS-S pseudo-typed particle cell entry (AID 1479149). Also: nearly all actives have a fitted effect of over 60% in size. Also: potency is read from the fitted curve at half-maximal effect. The note with it: MERS-S pseudotyped particle entry, luciferase; series mostly up to 57.1 µM. (In general: Quantitative high-throughput screening tests each substance at several concentrations.)
Experiment [3] can be described thus: Primary qHTS for Vero E6 cytotoxicity: counterscreen for inhibitors of SARS-S pseudo-typed particle cell entry (AID 1479150). The note with it: cell viability; series mostly up to 57.1 µM.
Experiment [4] in a line: Confirmatory qHTS for activators (rescue) of SARS-CoV-2 Cytopathic Effect (CPE) (AID 1508606). Also: potency is read from the fitted curve at half-maximal effect; nearly all actives have a fitted effect of over 70% in size. The note with it: Vero E6 SARS-CoV-2 CPE rescue, viability luminescence; series mostly up to 20 µM.
Experiment [5] in a line: Primary qHTS for inhibitors of La Crosse Virus (LACV) - induced cell death in SH-SY5Y cells (AID 1508616; active = well fitted curve in the direction sought with a large enough effect; an effect the other way counts as inactive or inconclusive;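 also: top concentration of the series differs between compounds; higher means more rescue of cells from virus-induced death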). Conditions: SH-SY5Y LACV cytopathicity rescue, ATP luminescence, 6 d; series mostly up to 4.29 µM. The gist of the method:
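Protection against LACV-induced cell death is scored in SH-SY5Y cells exposed to compounds and virus (0.01 MOI) for 6 days. Data normalized to virus-infected DMSO wells and virus-free DMSO wells.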

The target in experiment [6] is Calcium and integrin-binding protein 1 (Homo sapiens) (UniProt Q99828). In words: Primary qHTS for Identification of Calcium Integrin Binding Protein 1 (CIB1) Competitor (AID 1508620; active = well fitted curve in the direction sought with a large enough effect; an effect the other way counts as inactive or inconclusive;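 also: GST tagged CIB1 binding a fluorescein labelled alphaIIb integrin peptide tracer; top concentration of the series differs between compounds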). The note with it: CIB1-GST / FITC-alphaIIb peptide fluorescence polarization; series mostly up to 114 µM. Summed up: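 Fluorescence polarization competition: CIB1-GST (1 uM final) preincubated with compound 15 min at room temperature, then FITC-labeled alphaIIb peptide (100 nM final) added for another 15 min. Polarization read at Ex 480/Em 540.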
Sequence of Calcium and integrin-binding protein 1 (Homo sapiens) (Q99828 whole entry, looked up): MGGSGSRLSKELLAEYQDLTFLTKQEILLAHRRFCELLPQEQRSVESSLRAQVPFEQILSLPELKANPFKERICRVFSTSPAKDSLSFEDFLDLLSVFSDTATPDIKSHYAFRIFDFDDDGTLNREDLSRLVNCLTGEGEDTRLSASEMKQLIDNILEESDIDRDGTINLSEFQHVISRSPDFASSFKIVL

The nature of experiment [7]: Confirmatory qHTS for VERO E6 Cytotoxicity Assay: Counterscreen for SARS-CoV-2 CPE Assay (AID 1508605). Also: nearly all actives have a fitted effect of over 60% in size. Conditions: cell viability luminescence; series mostly up to 20 µM.

Each structure is given as a SMILES string. Records with an inconclusive call do not appear. Active and inactive are the calls of the source. Unless noted, calls follow the shape of the full dose curve.

On to `CCN1C(=O)c2ccccc2C1Nc1ccc(OCCN2CCCCC2)cc1` (configuration not stated), for which the Potency result in experiment [1], in experiment [2] and in experiment [3] was “inactive” each time.

Consider `Nc1ccn(C2CO[C@H](CO)O2)c(=O)n1` (some centres not stated), for which the Potency entry in experiment [1], in experiment [2] and in experiment [3] was “inactive” in each case.

In the case of `O=c1[nH]c(=O)n([C@H]2C[C@H](O)[C@@H](CO)O2)cc1C(F)(F)F`, the Potency entry in experiment [1] and in experiment [3] was “inactive” each time. Moreover, in experiment [2], the Potency was 10 µM (active).

`O=C1O[C@H]([C@@H](O)CO)C(O)=C1O`: the Potency entry in experiment [1], in experiment [2] and in experiment [3] was “inactive” each time.

With `O=C(OCC(O)CO)c1ccccc1Nc1ccnc2cc(Cl)ccc12` (configuration not stated), the Potency result in experiment [1], in experiment [2] and in experiment [3] was “inactive” each time.

In the case of `CN1CCC(=C2c3ccccc3CCc3cccnc32)CC1`, the Potency result in experiment [1], in experiment [2] and in experiment [3] was “inactive” in each case.

`Cc1ccc(/C(=C\CN2CCCC2)c2ccccn2)cc1`: the Potency entry in experiment [1], in experiment [2] and in experiment [3] was “inactive” each time.

`C=CCc1ccccc1OCC(O)CNC(C)C` (configuration not stated): the Potency result in experiment [1], in experiment [2] and in experiment [3] was “inactive” in each case.

Take `COc1ccc2cc3[n+](cc2c1OC)CCc1cc2c(cc1-3)OCO2`: the Potency result in experiment [1] and in experiment [3] was “inactive” throughout. In experiment [2], the Potency was 12.6 µM (active).

Regarding `CN1CCC(=C2c3ccccc3CC(=O)c3sccc32)CC1`, the Potency entry in experiment [1], in experiment [2] and in experiment [3] was “inactive” each time.

With `C/C=C/C(=O)N(CC)c1ccccc1C`, the Potency result in experiment [1], in experiment [2] and in experiment [3] was “inactive” each time.

On to `CCn1c(=O)c2c(nc(C=Cc3ccc(OC)c(OC)c3)n2C)n(CC)c1=O`, for which the Potency result in experiment [1], in experiment [2] and in experiment [3] was “inactive” each time.

For `CCCCNc1ccc(C(=O)OCCN(CC)CC)cc1`, the Potency entry in experiment [1], in experiment [2] and in experiment [3] was “inactive” each time.

In the case of `CN(C)[C@@H](CCOc1cccc2ccccc12)c1ccccc1`, in experiment [4], the Potency was 10 µM (active).

For `CN1CCC(=C2c3ccccc3CCc3sccc32)CC1`, the Potency in experiment [4] was 11.2 µM (active).

With `C#C[C@]1(O)CC[C@H]2[C@@H]3CCC4=CC(=O)CCC4=C3C=C[C@@]21CC`, the call in experiment [5] was inactive. Moreover, in experiment [6], the Potency result was “inactive”.

Regarding `Clc1ccc(Cn2c(CN3CCCC3)nc3ccccc32)cc1`, the Potency result in experiment [1] and in experiment [3] was “inactive” in each case.

As to `CCCCCCCCCCCCCCCCCCOCC(O)CO` (configuration not stated), the Potency entry in experiment [1] and in experiment [3] was “inactive” in each case.

In the case of `Clc1ccc(C(Cn2ccnc2)OCc2ccsc2Cl)c(Cl)c1` (configuration not stated), the Potency entry in experiment [1] and in experiment [3] was “inactive” in each case.

Regarding `CCCN(CCC)C(=O)C(CCC(=O)OCCCN1CCN(CCOC(=O)Cc2c(C)n(C(=O)c3ccc(Cl)cc3)c3ccc(OC)cc23)CC1)NC(=O)c1ccccc1` (configuration not stated), the Potency result in experiment [1], in experiment [3] and in experiment [7] was “inactive” in each case. Moreover, the Potency in experiment [4] is 10 µM (active).

On to `OCCN1CCN(CCCN2c3ccccc3C=Cc3ccccc32)CC1`, for which the Potency entry in experiment [1] and in experiment [3] was “inactive” each time.

As to `CN1CC(=O)N2[C@H](c3ccc4c(c3)OCO4)c3[nH]c4ccccc4c3C[C@@H]2C1=O`, the Potency result in experiment [1] and in experiment [3] was “inactive” each time.

For `C[C@@H](CN(C)C)CN1c2ccccc2Sc2ccccc21`, the Potency result in experiment [1], in experiment [3] and in experiment [7] was “inactive” in each case.

Regarding `CC1CCCCN1CCCOC(=O)c1ccc(OC2CCCCC2)cc1` (configuration not stated), the Potency result in experiment [1], in experiment [3] and in experiment [7] was “inactive” in each case. The Potency in experiment [4] was 8.91 µM (active).

Consider `NS(=O)(=O)c1cc2c(cc1Cl)NCNS2(=O)=O`, for which the Potency result in experiment [1] and in experiment [3] was “inactive” in each case.

`COC(=O)C1=C(C)NC(C)=C(C(=O)OCCN2CCN(C(c3ccccc3)c3ccccc3)CC2)C1c1cccc([N+](=O)[O-])c1` (configuration not stated): the Potency entry in experiment [1] and in experiment [3] was “inactive” throughout.

As to `CCCCc1cc2ccccc2c(OCCN(C)C)n1`, the Potency result in experiment [1] and in experiment [3] was “inactive” throughout.

On to `Cc1ccc(Cl)c(OCC(O)CNC(C)(C)C)c1` (configuration not stated), for which the Potency result in experiment [1] and in experiment [3] was “inactive” throughout.

`COc1cccc(CCc2ccccc2OCC(CN(C)C)OC(=O)CCC(=O)O)c1` (configuration not stated): the Potency entry in experiment [1], in experiment [3] and in experiment [7] was “inactive” in each case.

Take `CO[C@@H]1[C@@H](O[C@@H]2O[C@H](C)[C@@H](O[C@H]3C[C@@](C)(O)[C@@H](O)[C@H](C)O3)[C@H](N(C)C)[C@H]2O)[C@@H](CC=O)C[C@@H](C)[C@@H](O[C@@H]2CC[C@H](N(C)C)[C@@H](C)O2)/C=C/C=C/C[C@@H](C)OC(=O)C[C@H]1OC(C)=O`: the Potency result in experiment [1], in experiment [3] and in experiment [7] was “inactive” in each case.

On to `O=C(Nc1ccc(Cl)cc1)Nc1ccc(Cl)c(C(F)(F)F)c1`, for which the Potency entry in experiment [1] and in experiment [3] was “inactive” each time.

With `O=C(Nc1ccccc1)OCC(CN1CCCCC1)OC(=O)Nc1ccccc1` (configuration not stated), the Potency result in experiment [1] and in experiment [3] was “inactive” each time.

Consider `OC(CCCN1CCCCC1)(c1ccccc1)c1ccccc1`, for which the Potency result in experiment [1] and in experiment [3] was “inactive” in each case.

In the case of `COc1ccc(CN2CCN(C(c3ccc(F)cc3)c3ccc(F)cc3)CC2)c(OC)c1OC`, the Potency entry in experiment [1] and in experiment [3] was “inactive” throughout.

Regarding `COc1ccc2c(c1)c(CC(=O)O)c(C)n2C(=O)c1ccc(Cl)cc1`, the Potency entry in experiment [1] and in experiment [3] was “inactive” in each case.

For the compound `CC(C)C[C@@H]1[C@H](c2ccccc2)OC(=O)N1CCCN1CCCCCC1`, the Potency entry in experiment [1] and in experiment [3] was “inactive” each time.

With `C=C1C[C@H]2[C@@H]3C=C(C)C4=CC(=O)CC[C@]4(C)[C@H]3CC[C@]2(C)[C@@]1(OC(C)=O)C(C)=O`, the Potency result in experiment [1] and in experiment [3] was “inactive” each time.
